Test [1] in a line: A CellTox Green Cytotoxicity Assay to monitor cytotoxicity in HEK293 cells - 32 hour (AID 1224881). Also: nearly all actives have a fitted effect of over 40% in size. Put shortly:
(§1)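 Seeding of HEK293 cells together with cytotoxicity dye preceded a 5 h incubation at 37 C/5% CO2. Test compounds in DMSO were then added and fluorescence monitored across 40 h.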

A short description of test [2]: A CellTox Green Cytotoxicity Assay to monitor cytotoxicity in HepG2 cells - 0 hour (AID 1224882). Also: nearly all actives have a fitted effect of over 35% in size. Put shortly: (§2)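 Nonlytic assay: viable cells exclude the dye, so fluorescence scales with cell death. HepG2 at 600 cells/well, compounds added after 5 h, signal read across 40 h.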
Test [3] is described as follows: A CellTox Green Cytotoxicity Assay to monitor cytotoxicity in HepG2 cells - 32 hour (AID 1224883). Also: nearly all actives have a fitted effect of over 50% in size. The method, boiled down: as §2
The nature of test [4]: A CellTox Green Cytotoxicity Assay to monitor cytotoxicity in HEK293 cells - 8 hour (AID 1224884). Also: nearly all actives have a fitted effect of over 35% in size. Put shortly: as §1
The nature of test [5]: qHTS RealTime-Glo MT Cell Viability Assay in HepG2 cells - 16 hour (AID 1224885). Also: nearly all actives have a fitted effect of over 50% in size. Put shortly:
(§3)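 Luminescence read-out: viable HepG2 cells reduce a prosubstrate to a NanoLuc substrate, giving a signal proportional to live cell number. Reads taken at 0, 8, 16, 24, 32 and 40 h of compound exposure at 37 C.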
In general terms: qHTS replaces the single test concentration by a dilution series.

Test [6] in a line: qHTS RealTime-Glo MT Cell Viability Assay in HEK293 cells - 24 hour (AID 1224886). Also: top concentration of the series differs between compounds; nearly all actives have a fitted effect of over 50% in size. Put shortly:
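Nonlytic real-time viability readout: viable cells convert prosubstrate to NanoLuc substrate, giving luminescence proportional to live cell number. HEK293, 600 cells/well, compound added after 5 h, continuous culture at 37 C.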

Test [7] is described as follows: qHTS RealTime-Glo MT Cell Viability Assay in HEK293 cells - 8 hour (AID 1224887). Also: top concentration of the series differs between compounds; nearly all actives have a fitted effect of over 50% in size. The method, boiled down:
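Tox21 screen in HEK293 using RealTime-Glo MT chemistry, with cells and reagent co-dispensed. Luminescence proportional to viable cell number was captured at intervals during 40 h compound exposure at 37 C.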

A short description of test [8]: qHTS RealTime-Glo MT Cell Viability Assay in HepG2 cells - 0 hour (AID 1224889). Also: nearly all actives have a fitted effect of over 50% in size. The method, boiled down: as §3
The nature of test [9]: A CellTox Green Cytotoxicity Assay to monitor cytotoxicity in HepG2 cells - 8 hour (AID 1224890). Also: nearly all actives have a fitted effect of over 45% in size. Put shortly:
as §2

The nature of test [10]: qHTS assay to identify small molecule antagonists of the estrogen receptor alpha (ER-alpha) signaling pathway using the BG1 cell line in the presence of 0.1 nM 17-beta-estradiol - cell viability counter screen (AID 1259241). Also: nearly all actives have a fitted effect of over 40% in size. The method, boiled down: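 Cells were plated and left 24 hr, compounds in DMSO were pinned in, 17beta-estradiol was added to 0.1 nM final, and after 22 hr CellTiter-Fluor reagent was added for 30 min before fluorescence was read.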

Test [11] is described as follows: qHTS assay to identify small molecule antagonists of the androgen receptor (AR) signaling pathway using the MDA cell line in the presence of 0.5 nM R1881 - cell viability counter screen (AID 1259242). Also: nearly all actives have a fitted effect of over 45% in size. Put shortly:
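R1881 at 0.5 nM final stimulated MDA-kb2 cells during 16 hr compound treatment at 37C. Cytotoxicity read: CellTiter-Fluor fluorescence after 30 min.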

Test [12] deals with Estrogen receptor (Homo sapiens) (UniProt P03372). Nature of the test: qHTS assay to identify small molecule antagonists of the estrogen receptor alpha (ER-alpha) signaling pathway using the BG1 cell line in the presence of 0.1 nM 17-beta-estradiol (AID 1259244). Also: nearly all actives have a fitted effect of over 50% in size. Put shortly:
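VM7Luc4E2; 4xERE-luciferase; 0.1 nM E2 final; 22 h co-incubation, 37C; ONE-Glo luminescence after 30 min at room temperature.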

Test [13] is described as follows: qHTS assay to identify small molecule HDAC inhibitors (AID 1259364).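 Also: wild-type HCT-116 cells with endogenous class I/II HDAC activity; top concentration of the series differs between compounds; nearly all actives have a fitted effect of over 45% in size.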 Put shortly:
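Relative class I and II HDAC activity is taken from the luminogenic signal in HCT-116 cells, with compound exposure 2 hr and reagent development 30 min at room temperature.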

Test [14] can be described thus: qHTS assay to identify small molecule HDAC inhibitors - cell viability counter screen (AID 1259365). The method, boiled down: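 Counter screen in wild-type HCT-116 cells: compounds dissolved in DMSO are pin-transferred onto overnight-plated cells and left 2hr at 37C. ATP-based CellTiter-Glo luminescence then measures viable cells.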
A short description of test [15]: qHTS assay to identify small molecule agonists of the sonic hedgehog signaling (Shh) pathway - cell viability counter screen (AID 1259366). Also: nearly all actives have a fitted effect of over 50% in size. The method, boiled down:
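Cells are plated at 2,000 per well and left 4hr at 37C, 5% CO2 before compound addition. After 23hr of treatment, CellTiter-Fluor reagent is added for 1hr at 37C and fluorescence is measured.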

The nature of test [16]: qHTS assay to identify small molecule antagonists of the sonic hedgehog signaling (Shh) pathway - cell viability counter screen (AID 1259367). Also: nearly all actives have a fitted effect of over 55% in size. Also: potency is read from the fitted curve at half-maximal effect. The method, boiled down: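 NIH/3T3-derived Gli1-Luc reporter cells, 2,000/well, plated 4 hr before compound addition, then stimulated with conditioned medium for 24 hr at 37C. Viability measured in the same wells by CellTiter-Fluor fluorescence, reagent added at 23 hr for 1 hr.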

A short description of test [17]: qHTS assay to identify small molecule agonists of the sonic hedgehog signaling (Shh) pathway (AID 1259368; calls by dose curve;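 also: NIH/3T3-derived 3T3Gli1-Luc cells carrying a stable Gli1-driven firefly luciferase reporter; series mostly up to about 92 µM; nearly all actives have a fitted effect of over 15% in size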). The method, boiled down: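 Mouse fibroblast (NIH/3T3) reporter cells with stably integrated Gli1-Luc were treated 24 hr with compound; firefly luciferase luminescence served as the read-out.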
Test [18] can be described thus: A CellTox Green Cytotoxicity Assay to monitor cytotoxicity in HEK293 cells - 16 hour (AID 1224888). Also: nearly all actives have a fitted effect of over 35% in size. Put shortly: as §1
Test [19] can be described thus: qHTS assay to identify small molecule phospholipidosis (PLD) inducers (AID 1259344; active = well fitted curve in the direction sought with a large enough effect; an effect the other way counts as inactive or inconclusive). The method, boiled down:
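HepG2 cells, 900/well, treated with compound plus LipidTOX Red for 24 h at 37 C; amiodarone positive and DMSO negative controls. Fixed with paraformaldehyde/Hoechst, then high-content imaging scored LipidTOX pit count and integrated intensity per well and per cell.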

The target of test [20] is Androgen receptor (Homo sapiens) (UniProt P10275). In words: qHTS assay to identify small molecule antagonists of the androgen receptor (AR) signaling pathway using the MDA cell line in the presence of 0.5 nM R1881 (AID 1259243). Also: nearly all actives have a fitted effect of over 50% in size. Put shortly:
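We exposed MDA-kb2 cells to compounds under 0.5 nM R1881 stimulation for 16 hr at 37C and quantified MMTV-driven luciferase by luminescence.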

Here are results for nine molecules from PubChem BioAssay (Tox21).

Inconclusive results are not listed. Where a structure was tested more than once in an assay, its records may differ in their call. Active and inactive are the calls of the source. Unless noted, calls follow the shape of the dose curve; as a rule, active = well fitted curve in the direction sought with a large enough effect in the repeat runs; inconclusive = weak or mixed curves; inactive = no such curve, though single readings can be large; an effect the other way counts as inactive or inconclusive.

Sequence of Estrogen receptor (Homo sapiens) (P03372 whole entry, looked up): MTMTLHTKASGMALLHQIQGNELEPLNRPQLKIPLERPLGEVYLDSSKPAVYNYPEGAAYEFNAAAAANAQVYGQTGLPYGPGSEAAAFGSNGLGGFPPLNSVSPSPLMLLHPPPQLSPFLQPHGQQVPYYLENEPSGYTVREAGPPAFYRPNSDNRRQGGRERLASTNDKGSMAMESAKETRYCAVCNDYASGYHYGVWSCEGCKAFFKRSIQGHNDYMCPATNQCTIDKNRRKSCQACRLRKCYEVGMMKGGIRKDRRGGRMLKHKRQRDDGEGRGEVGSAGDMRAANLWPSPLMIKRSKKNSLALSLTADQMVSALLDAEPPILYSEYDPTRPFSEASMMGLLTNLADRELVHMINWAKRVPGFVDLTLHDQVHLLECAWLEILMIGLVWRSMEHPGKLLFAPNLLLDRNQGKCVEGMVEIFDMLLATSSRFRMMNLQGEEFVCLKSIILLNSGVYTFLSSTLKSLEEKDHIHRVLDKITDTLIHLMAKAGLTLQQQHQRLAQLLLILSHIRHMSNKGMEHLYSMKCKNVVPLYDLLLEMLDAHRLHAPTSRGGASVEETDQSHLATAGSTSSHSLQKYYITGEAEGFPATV
Sequence of Androgen receptor (Homo sapiens) (P10275 whole entry, looked up): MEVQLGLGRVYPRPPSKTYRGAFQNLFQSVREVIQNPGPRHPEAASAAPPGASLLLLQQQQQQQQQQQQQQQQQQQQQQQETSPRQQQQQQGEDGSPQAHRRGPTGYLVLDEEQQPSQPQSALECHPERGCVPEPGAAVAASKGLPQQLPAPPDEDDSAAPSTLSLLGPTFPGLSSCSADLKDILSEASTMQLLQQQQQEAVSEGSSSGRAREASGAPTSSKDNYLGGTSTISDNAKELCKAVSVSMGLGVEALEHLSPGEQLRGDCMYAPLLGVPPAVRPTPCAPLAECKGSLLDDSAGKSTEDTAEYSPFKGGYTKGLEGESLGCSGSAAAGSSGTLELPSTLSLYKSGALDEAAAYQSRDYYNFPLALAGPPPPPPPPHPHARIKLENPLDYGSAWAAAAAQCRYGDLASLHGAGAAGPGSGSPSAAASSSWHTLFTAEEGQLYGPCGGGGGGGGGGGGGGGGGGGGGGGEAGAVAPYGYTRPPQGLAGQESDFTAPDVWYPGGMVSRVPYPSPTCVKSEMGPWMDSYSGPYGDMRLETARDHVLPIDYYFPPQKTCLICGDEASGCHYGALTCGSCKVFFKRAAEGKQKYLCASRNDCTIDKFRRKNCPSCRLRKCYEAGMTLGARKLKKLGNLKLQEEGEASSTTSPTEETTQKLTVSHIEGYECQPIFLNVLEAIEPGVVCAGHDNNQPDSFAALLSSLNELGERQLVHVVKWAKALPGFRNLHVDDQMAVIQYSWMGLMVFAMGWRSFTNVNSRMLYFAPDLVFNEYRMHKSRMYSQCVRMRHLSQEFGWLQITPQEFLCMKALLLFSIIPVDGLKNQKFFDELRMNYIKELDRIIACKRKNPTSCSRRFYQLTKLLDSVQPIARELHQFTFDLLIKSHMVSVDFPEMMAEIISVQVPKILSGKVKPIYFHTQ

On to `Nc1nc(N)nc(-c2ccccc2)n1`, for which the Potency entry in test [1], in test [3], in [5], in [6], in test [7] and in test [8] was “inactive” throughout. The Potency result in test [10], in test [11], in [12], in [13], in test [15] and in [16] was “inactive” in each case. The outcome in test [2], in test [4], in test [9], in test [14] and in test [17] was inactive.
In the case of `C=C(C)CNCC`, the Potency result in [1], in test [3], in test [5], in test [6], in test [7] and in test [18] was “inactive” each time. Moreover, the Potency entry in test [8], in [10], in [11] and in test [16] was “inactive” throughout. Besides, the outcome in test [2], in test [4], in [9], in test [14] and in test [17] was inactive.
For the molecule `CCCCCCCCCCCCCCCC(=O)OC(C)C`, the Potency entry in test [1], in test [3], in test [5], in test [6], in test [7] and in test [8] was “inactive” in each case. The Potency entry in test [10], in [11], in test [15] and in [16] was “inactive” each time. Further, the molecule was classed as inactive in test [2], in test [4], in test [9], in test [19], in test [14] and in [17].
Consider `O=C1CCCC1`, for which the Potency entry in test [1], in test [3], in test [7], in test [8], in test [10] and in test [11] was “inactive” each time. In addition, the Potency entry in test [12], in test [13], in [15] and in test [16] was “inactive” each time. The molecule was classed as inactive in [2], in [4], in test [9], in [14] and in [17].
In the case of `OC1C(O)C(O)C(O)C(O)C1O` (stereo unspecified), the Potency entry in [1], in [3], in test [5], in [7], in test [8] and in test [10] was “inactive” each time. In addition, the Potency entry in test [11], in test [12], in [15] and in [16] was “inactive” throughout. For the same molecule, the outcome in test [2], in [4], in [9], in [19], in test [14] and in test [17] was inactive.
As to `Cc1ccc(S(=O)(=O)N=C=O)cc1`, the Potency result in [1], in test [3], in [7], in [18], in [8] and in test [10] was “inactive” each time. For the same molecule, the Potency entry in test [11] and in test [12] was “inactive” throughout. The outcome in [2], in test [4], in test [9], in test [14] and in [17] was inactive. In test [16], the Potency is 23.9 µM (active) and inactive.
On to `CCCOC(=O)c1ccccc1`, for which the Potency entry in [1], in [3], in test [6], in [7], in test [8] and in [10] was “inactive” each time. In addition, the Potency result in test [11] and in test [16] was “inactive” in each case. In addition, the molecule was called inactive in test [2], in test [4], in [9], in test [19], in [14] and in [17].
As for `O=C(O)c1ccc(C(=O)O)c(C(=O)O)c1`, the Potency result in test [1], in test [3], in test [6], in test [7], in [18] and in test [8] was “inactive” each time. In addition, the Potency result in test [10], in [11], in [20], in test [12], in [13] and in [15] was “inactive” throughout. Moreover, in [16], the Potency entry is “inactive”. In addition, the call in test [2], in [4], in test [9], in test [14] and in test [17] was inactive.
As to `CCNC(=S)NCC`, the Potency result in test [1], in test [3], in [6], in test [7], in [18] and in [8] was “inactive” each time. The Potency result in test [10], in [11], in test [12], in [15] and in [16] was “inactive” throughout. Besides, the outcome in test [2], in [4], in test [9], in test [14] and in test [17] was inactive.
